From article PMC5540273 (PLoS ONE, 2017)

Columns and labels:
Settings in all cases: concentration: 1 μM, replicates: in singlicate; n = 1
IRAK3 = system: IRAK3
IRAK4 = system: IRAK4
ITK = system: ITK
[1] = system: JAK1(JH1domain-catalytic)
[2] = system: JAK1(JH2domain-pseudokinase)
[3] = system: JAK2(JH1domain-catalytic)
[4] = system: JAK3(JH1domain-catalytic)
JNK1 = system: T1, JNK1
T1 construct: gene MAPK8

JNK2 = system: T2, JNK2
T2 construct: gene MAPK9

JNK3 = system: T3, JNK3
T3 construct: gene MAPK10
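Further: KINOMEscan kinase panel screen.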

Compound	%Inh (IRAK3) [%]	%Inh (IRAK4) [%]	%Inh (ITK) [%]	%Inh [1] [%]	%Inh [2] [%]	%Inh [3] [%]	%Inh [4] [%]	%Inh (JNK1) [%]	%Inh (JNK2) [%]	%Inh (JNK3) [%]
O=C(Nc1n[nH]c2cc(-c3cccc(F)c3)ccc12)C1CC1 [SB-735464]	0	17	0	12	23	7	0	23	12	17
COc1cc2ncn(-c3cc(OCc4sccc4Cl)c(C(N)=O)s3)c2cc1OC [GSK448459]	0	4	12	0	0	2	0	20	11	7
O=c1cc(N2CCOCC2)nc2n(Cc3cccc4ccccc34)ccn12 [GSK2333389]	0	20	21	7	0	17	0	21	0	0
CN(C1=C(c2ccccc2)C(=O)NC1=O)c1ccccc1 [SB-334860]	0	0	0	0	6	0	14	0	21	15
O=c1cc(N2CCOCC2)nc2n(Cc3cccc(Cl)c3Cl)c(C3CC3)nn12 [GSK2358994]	0	0	4	9	3	6	0	19	0	0
COc1ccc(Nc2ncc(C#N)c(Nc3ccccc3C(N)=O)n2)cc1N1CCN(C)CC1.Cl [GSK1558669]	100	99.4	99.8	0	99.9	99.1	98.8	99.5	100	99.9
Nc1nc(-c2ccc3c(N)n[nH]c3c2)cc(N2CCCC2)n1 [GSK2227430]	0	2	0	0	11	0	0	5	12	0
CC(C)Oc1ccc2c(-c3ccnc(Nc4ccc(N5CCN(C)CC5)cc4)n3)cnn2n1 [GW696155]	94.2	60	0	48	93.5	99.4	100	100	99.7	99.9
COC(=O)Nc1nc2cc(Oc3ccc(NC(=O)Nc4cc(F)ccc4F)cc3)ccc2[nH]1.Cl [GW701424]	0	6	0	26	0	1	0	0	2	0
Cl.Oc1cccc(Nc2ccnc3cc(-c4ccncc4)ccc23)c1 [GW494601]	57	1	0	65	0	50	18	14	37	21
Cc1nnc(-c2ccc3occ(-c4ccc(C(C)O)cc4)c3c2)o1 (centres unmarked)	1	32	14	0	5	6	9	2	0	0
Cn1ccc2ncnc(Oc3ccc(NC(=O)Nc4ccncc4)c(Cl)c3)c21	0	7	0	14	0	0	0	0	0	0
Fc1ccc(-c2nn3c(OCC(F)(F)F)cccc3c2-c2ccncc2)cc1 [GW514784]	0	0	9	24	14	4	0	97.6	99.9	99.9
Cc1ccc(C(=O)NCC(N)=O)cc1-n1c(C)cc(OCc2ccc(F)cc2F)c(Br)c1=O	15	0	22	0	49	0	4	0	0	0
O=C(NCCCN1CCOCC1)c1cccc(Nc2nccc(Nc3ccc(Oc4ccccc4)cc3)n2)c1 [GW663929]	63	0	0	46	21	82	0	33	25	16
CSc1ccc(-c2cc3ncnc(SCC(=O)O)c3s2)cc1	0	9	0	1	0	0	0	5	10	0
CNc1ncnc2[nH]ncc12 [SKF-18355]	0	0	0	0	31	20	2	8	1	0
